In all, about 5,500 compounds went through this assay and about 2,000 (36%) were called active. Inconclusive results (about 18%) are left out. Cut-off read from the data, not from the text of the source: active = normalized growth mostly below about 0.91 (no sharp cut-off); inconclusive = no clear call, values can overlap the other calls; inactive = mostly above about 0.92. This is one part of the list.
Assay: chemical genetic growth profiling, strain panel (AID 1159580);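 note: tested at 20 µM; growth read once vehicle control cultures reached saturation at 30 °C; 1 = growth at the plate median or of vehicle wells; lower values mean less growth of the strain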
Settings: growth OD

Measured: normalized growth

Cc1cc(O)c(C=O)c2c1C(=O)Oc1c(COC(=O)/C=C/C(=O)O)c(O)c(C(=O)O)c(C)c1O2
active: S. cerevisiae deletion strains, locus YLL001W, strain dnm1, hits give low values 0.888 | S. cerevisiae deletion strains, locus YLR357W, strain rsc2, hits give low values 0.841 | S. cerevisiae deletion strains, locus YMR058W, strain fet3, hits give low values 0.311 | S. cerevisiae deletion strains, locus YNL209W, strain ssb2, hits give low values 0.804 | S. cerevisiae deletion strains, locus YOR106W, strain vam3, hits give low values 0.709 | S. cerevisiae deletion strains, locus YOR270C, strain vph1, hits give low values 0.503 | S. cerevisiae deletion strains, locus YPL051W, strain arl3, hits give low values 0.831 | S. cerevisiae strains, strain wild type, hits give low values 0.874
inactive: S. cerevisiae deletion strains, locus YJR043C, strain POL32, hits give low values 0.954 | S. cerevisiae deletion strains, locus YJR066W, strain TOR1, hits give low values 0.931 | S. cerevisiae deletion strains, locus YJR075W, strain HOC1, hits give low values 0.962 | S. cerevisiae deletion strains, locus YKL009W, strain mrt4, hits give low values 0.974 | S. cerevisiae deletion strains, locus YKL068W, hits give low values 0.993 | S. cerevisiae deletion strains, locus YKL085W, strain MDH1 (second series), hits give low values 0.991 | S. cerevisiae deletion strains, locus YKL085W, strain MDH1, hits give low values 0.991 | S. cerevisiae deletion strains, locus YKL160W, strain elf1, hits give low values 0.992 | S. cerevisiae deletion strains, locus YKR001C, strain vps1, hits give low values 0.921 | S. cerevisiae deletion strains, locus YKR026C, strain gcn3, hits give low values 0.985 | S. cerevisiae deletion strains, locus YKR091W, strain srl3, hits give low values 1.01 | S. cerevisiae deletion strains, locus YLL026W, hits give low values 1.01 | S. cerevisiae deletion strains, locus YLL041C, strain sdh2, hits give low values 1 | S. cerevisiae deletion strains, locus YLR027C, strain aat2, hits give low values 0.982 | S. cerevisiae deletion strains, locus YLR039C, strain RIC1, hits give low values 0.933 | S. cerevisiae deletion strains, locus YLR058C, strain SHM2, hits give low values 0.937 | S. cerevisiae deletion strains, locus YLR102C, strain apc9, hits give low values 0.991 | S. cerevisiae deletion strains, locus YLR113W, strain HOG1, hits give low values 0.984 | S. cerevisiae deletion strains, locus YLR221C, strain rsa3, hits give low values 0.946 | S. cerevisiae deletion strains, locus YLR258W, strain gsy2, hits give low values 0.987 | S. cerevisiae deletion strains, locus YLR262C, strain YPT6 (second series), hits give low values 0.877 | S. cerevisiae deletion strains, locus YLR262C, strain YPT6, hits give low values 0.936 | S. cerevisiae deletion strains, locus YLR268W, strain sec22, hits give low values 0.924 | S. cerevisiae deletion strains, locus YLR320W, strain mms22, hits give low values 0.959 | S. cerevisiae deletion strains, locus YLR330W, strain CHS5, hits give low values 0.971 | S. cerevisiae deletion strains, locus YLR342W, strain FKS1 (second series), hits give low values 0.98 | S. cerevisiae deletion strains, locus YLR342W, strain FKS1, hits give low values 0.968 | S. cerevisiae deletion strains, locus YLR370C, strain arc18, hits give low values 0.967 | S. cerevisiae deletion strains, locus YLR371W, strain rom2, hits give low values 0.943 | S. cerevisiae deletion strains, locus YLR384C, strain iki3, hits give low values 0.996 | S. cerevisiae deletion strains, locus YLR418C, strain cdc73, hits give low values 0.883 | S. cerevisiae deletion strains, locus YML016C, strain PPZ1, hits give low values 0.957 | S. cerevisiae deletion strains, locus YML032C, strain rad52, hits give low values 1.01 | S. cerevisiae deletion strains, locus YML120C, strain ndi1, hits give low values 1 | S. cerevisiae deletion strains, locus YML124C, strain tub3, hits give low values 0.996 | S. cerevisiae deletion strains, locus YMR078C, strain ctf18, hits give low values 0.986 | S. cerevisiae deletion strains, locus YMR125W, strain sto1, hits give low values 1.08 | S. cerevisiae deletion strains, locus YMR129W, hits give low values 1.01 | S. cerevisiae deletion strains, locus YMR205C, strain PFK2, hits give low values 0.998 | S. cerevisiae deletion strains, locus YMR223W, strain ubp8, hits give low values 0.961 | S. cerevisiae deletion strains, locus YMR231W, strain pep5, hits give low values 0.94 | S. cerevisiae deletion strains, locus YMR307W, strain GAS1, hits give low values 0.72 | S. cerevisiae deletion strains, locus YNL067W, strain RPL9B, hits give low values 0.92 | S. cerevisiae deletion strains, locus YNL071W, strain lat1, hits give low values 1 | S. cerevisiae deletion strains, locus YNL183C, strain NPR1, hits give low values 0.931 | S. cerevisiae deletion strains, locus YNL233W, strain BNI4, hits give low values 0.967 | S. cerevisiae deletion strains, locus YNL248C, strain rpa49, hits give low values 1.01 | S. cerevisiae deletion strains, locus YNL250W, strain rad50, hits give low values 0.956 | S. cerevisiae deletion strains, locus YNL271C, strain bni1, hits give low values 0.954 | S. cerevisiae deletion strains, locus YNL298W, strain CLA4, hits give low values 0.966 | S. cerevisiae deletion strains, locus YNL307C, strain MCK1, hits give low values 0.98 | S. cerevisiae deletion strains, locus YNL322C, strain KRE1 (second series), hits give low values 1.04 | S. cerevisiae deletion strains, locus YNR049C, strain mso1, hits give low values 0.995 | S. cerevisiae deletion strains, locus YNR052C, strain pop2, hits give low values 0.963 | S. cerevisiae deletion strains, locus YOL012C, strain htz1 0.751 | S. cerevisiae deletion strains, locus YOL147C, strain pex11, hits give low values 0.994 | S. cerevisiae deletion strains, locus YOR001W, strain rrp6, hits give low values 0.961 | S. cerevisiae deletion strains, locus YOR061W, strain CKA2, hits give low values 0.95 | S. cerevisiae deletion strains, locus YOR069W, strain VPS5, hits give low values 0.976 | S. cerevisiae deletion strains, locus YOR070C, strain gyp1, hits give low values 0.988 | S. cerevisiae deletion strains, locus YOR080W, strain dia2, hits give low values 1.02 | S. cerevisiae deletion strains, locus YOR083W, strain WHI5, hits give low values 0.937 | S. cerevisiae deletion strains, locus YOR136W, strain idh2, hits give low values 0.988 | S. cerevisiae deletion strains, locus YOR144C, strain elg1, hits give low values 0.993 | S. cerevisiae deletion strains, locus YOR184W, strain ser1, hits give low values 0.946 | S. cerevisiae deletion strains, locus YOR231W, strain MKK1, hits give low values 0.953 | S. cerevisiae deletion strains, locus YOR265W, strain rbl2, hits give low values 0.964 | S. cerevisiae deletion strains, locus YOR290C, strain snf2, hits give low values 0.869 | S. cerevisiae deletion strains, locus YOR316C, strain cot1, hits give low values 0.989 | S. cerevisiae deletion strains, locus YPL078C, strain atp4, hits give low values 0.925 | S. cerevisiae deletion strains, locus YPL106C, strain sse1, hits give low values 0.942 | S. cerevisiae deletion strains, locus YPL240C, strain hsp82, hits give low values 1.01 | S. cerevisiae deletion strains, locus YPL256C, strain CLN2, hits give low values 1.01 | S. cerevisiae deletion strains, locus YPR119W, strain clb2, hits give low values 0.991 | S. cerevisiae deletion strains, locus YPR141C, strain kar3, hits give low values 0.96 | S. cerevisiae deletion strains, locus YPR163C, strain tif3, hits give low values 0.987 | S. cerevisiae deletion strains, locus YPR167C, strain met16, hits give low values 0.998 | S. cerevisiae deletion strains, strain wtn01, hits give low values 0.945

From PubChem BioAssay AID1159580 (chemical genetic matrix, 2015)
